Values joined by “and” are separate entries in the source; they are usually repeats but may differ in a detail not shown here. Equal entries are not always repeated. Among all 310,000 compounds or so, about 18,000 (5.8%) were called active. Another 22% or so got no clear call; they are omitted. Calls follow the shape of the dose curve; as a rule, active = well fitted inhibition curve with a large enough effect; inconclusive = small, poorly fitted or top-dose-only effect, or another doubt; inactive = no such curve, though single readings can be large or run the other way. The list comes from a sample in which actives are over-represented; it also holds similar structures and randomly drawn compounds. Where a call stands in place of a potency, no number is given. Some compounds were tested as several samples or in several runs, with calls that do not always agree.
Assay: Primary qHTS for delayed death inhibitors of the malarial parasite plastid, 48 hour incubation
Conditions: P. falciparum luciferase growth in erythrocytes; series mostly up to 28.7 µM
In short: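 Here the parasites carry a stable luciferase gene and grow inside erythrocytes in Albumax-based RPMI medium with compound for one erythrocytic cycle. Activity is scored as loss of luminescent signal.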
For `O=C(c1ccco1)N1CCN(C(=O)c2cc(-c3ccccc3F)no2)CC1`, the Potency was “inactive”. In the case of `CC1CC1C(=O)OCC(=O)Nc1cccc(F)c1` (centres undefined), the Potency is reported as “inactive”. For `O=C1CN(C(=O)c2cc(F)cc(F)c2)c2ccccc2N1`, the Potency was “inactive”. In the case of `O=C(CCn1nnnc1CN1CCOCC1)N1CCC(c2ccccc2Cl)C1` (centres undefined), the Potency is reported as “inactive”. For `CCOC(=O)C1CCN(S(=O)(=O)c2ccc3c(c2)N(C(C)=O)CCO3)CC1`, the Potency was “inactive”. For `Cc1nonc1NC(=O)c1ccccc1Br`, the Potency was “inactive”. In the case of `Cc1ccc(-c2cc(C(=O)Nc3nn[nH]n3)c3ccccc3n2)c(C)c1`, the Potency is reported as “inactive”. With `COc1ccccc1C(=O)NCCC(=O)N(C)Cc1cccnc1` the Potency was “inactive”. For `Cc1cccc(NC(=O)Nc2nnc(-c3ccccc3)o2)c1`, the Potency was “inactive”. For `Cc1ccc(C)c(OCC(=O)NNC(=O)C2CCC2)c1`, the Potency was “inactive”. With `OC(COc1ccc(F)cc1Cl)CN1CCc2ccccc2C1` (centres undefined) the Potency was “inactive”. In the case of `O=C(COc1ccccc1)Nc1cc2c3c(c1)CC(=O)N3CCC2`, the Potency is reported as “inactive”. With `CCn1c(SCC(=O)Nc2ccc3c(c2)OCCO3)nc2c(c1=O)SC(C)C2` (centres undefined) the Potency was “inactive”. For `O=C(NC1CCCC1)C(c1ccco1)N(C(=O)c1csnn1)c1ccccc1` (centres undefined), the Potency was “inactive”. With `CCOc1ccc(S(=O)(=O)N2CCCCC2)cc1NC(=O)CN1CCCC1c1cccs1` (centres undefined) the Potency was 4.65 µM (active). For `Cc1ccc(S(=O)(=O)N(C)C)cc1NC(=O)CN1c2cccc3cccc(c23)S1(=O)=O`, the Potency was 13.1 µM (active). For `COc1ccc(N2CC(NS(=O)(=O)c3ccc4ccccc4c3)CC2=O)cc1` (centres undefined), the Potency was “inactive”. For `CCn1cc(/C=C(\NC(=O)c2ccc(C)cc2)C(=O)NCCN2CCOCC2)c2ccccc21`, the Potency was “inactive”. With `CCOC(=O)CSc1nc2c(c(=O)n(Cc3ccccc3Cl)c(=O)n2C)n1C` the Potency was “inactive”. With `Cc1ccc(S(=O)(=O)N(C)C)cc1NC(=O)C(C)OC(=O)c1ccc2ccccc2n1` (centres undefined) the Potency was “inactive”. With `COc1ccc(S(=O)(=O)N2CCOCC2)cc1NC(=O)c1ccc(OCC(C)C)c(OC)c1` the Potency was 9.28 µM (active). With `CN(Cc1ccccc1)C(=O)c1ccc(NC2=NC3CS(=O)(=O)CC3S2)cc1` (centres undefined) the Potency was “inactive”. For `Cc1nnc(SCC(=O)N2CCc3ccccc3C2)s1`, the Potency was “inactive”. With `CC(OC(=O)CNC(=O)c1ccc(Cl)c([N+](=O)[O-])c1)C(=O)NCc1ccco1` (centres undefined) the Potency was “inactive”. With `COc1ccc(N(C(=O)c2cccnc2)S(=O)(=O)c2ccc3c(c2)n(C)c(=O)n3C)cc1` the Potency was “inactive”. For `CC(C)N(Cc1nnc(-c2ccccc2Br)o1)C(=O)c1cc(Cl)nc2ccccc12`, the Potency was 9.28 µM (active). With `CCCc1cc(=O)oc2c(C)c(OCC(=O)N3CCC(C(=O)O)CC3)ccc12` the Potency was “inactive”. With `O=C(NC(Cc1ccc(O)cc1)C(=O)O)/C(=C/c1ccccc1)NC(=O)c1ccccc1` (centres undefined) the Potency was “inactive”. With `Cc1cc(C)n(-c2nnc(N3CCN(c4ccccc4)CC3)nn2)n1` the Potency was 0.329 µM (active). For `O=C(Nc1ccc(S(=O)(=O)N2CCCC2)cc1Cl)C1=COCCO1`, the Potency was “inactive”. With `O=C(Nc1ccc([N+](=O)[O-])cc1)OCCc1ccccn1` the Potency was “inactive”. For `COc1ccccc1NC(=O)C(C)OC(=O)c1ccc(-n2cnnn2)cc1` (centres undefined), the Potency was “inactive”. For `CCOC(=O)CC1C(=O)NCCN1c1nc2c(C)cccn2c(=O)c1/C=C1\SC(=S)N(C(C)CC)C1=O` (centres undefined), the Potency was 8.28 µM (active). In the case of `COC(=O)c1noc(C)c1-c1ccnn1C(=O)c1ccc(Cl)cc1`, the Potency is reported as “inactive”. With `CCCCNC(=O)N(O)C1N(/N=C/c2ccc(N(C)C)cc2)C(=S)SC1(C)C` (centres undefined) the activity change, negative = inhibition was -2.29% [at 0.00184 µM] (inactive). In the case of `CCOc1cccc2cc(C(=O)OCC(=O)Nc3c(C)cccc3CC)c(=O)oc12`, the Potency is reported as “inactive”. With `CC1(C(=O)NNC(=S)NCC2CCCO2)CC1(Cl)Cl` (centres undefined) the Potency was “inactive”. In the case of `CCN1CCN(C2CCCCC2NS(=O)(=O)c2ccc(Cl)cc2)CC1` (centres undefined), the Potency is reported as “inactive”. For `O=C(Nc1ccccn1)C1CCN(S(=O)(=O)c2ccccc2)CC1`, the Potency was “inactive”. In the case of `C=CCOc1cccc(CNn2cn[nH]c2=S)c1`, the Potency is reported as “inactive”. With `O=C(NCCCN1CCCC1=O)C(=O)NCC1OCCN1S(=O)(=O)c1ccc(Br)cc1` (centres undefined) the Potency was “inactive”. For `CC(=O)O[C@H]1CC[C@@]2(C)[C@@H](CC[C@@H]3[C@@H]2CC[C@]2(C)[C@@H](C(C)(C)O)C[C@@H]32)C1`, the Potency was “inactive”. With `COc1ccccc1C(CNC(=O)c1cccc(S(=O)(=O)Nc2ccc(F)cc2)c1)N(C)C` (centres undefined) the Potency was 13.1 µM (active). For `COc1ccc(/C=N\NC(=O)c2sc(N)nc2C)cc1OC`, the Potency was “inactive”. For `O=C(Nc1ccc(C(F)(F)F)cc1)c1cccc(-n2cnnn2)c1`, the Potency was 10.4 µM (active). In the case of `CCOc1ccc(OCC)c(NC(=O)CN(C)S(=O)(=O)c2cccc3nsnc23)c1`, the Potency is reported as 1.17 µM (active). For `O=C(CCCN1C(=O)/C(=C\c2ccccc2)SC1=S)Nc1ccccc1O`, the Potency was “inactive”. In the case of `C=CCn1c(SCC(=O)Nc2ccc(NC(C)=O)cc2)nc2sc(C)c(C)c2c1=O`, the Potency is reported as “inactive”. In the case of `Cc1ccc(N(C(=O)c2sc(C)nc2C)C(C(=O)NC(C)(C)C)c2ccncc2)cc1` (centres undefined), the Potency is reported as “inactive”. For `Cc1ccc(NC(=O)COC(=O)CN2CCCCCC2=O)c(C)c1`, the Potency was “inactive”. For `CSCCC(NC(=O)COc1ccccc1)C(=O)OCCOc1ccc(F)cc1` (centres undefined), the Potency was “inactive”. With `Cc1cc(Nc2ccc(Br)cc2F)n2ncnc2n1` the Potency was “inactive”. In the case of `c1ccc2sc(N3CCNCC3)nc2c1`, the Potency is reported as “inactive”. In the case of `CC(C)CNC(=O)c1cc(-c2ccc(Br)cc2)on1`, the Potency is reported as “inactive”. In the case of `Cc1ccc(F)cc1NC(=O)Cc1nn(C)c(=O)c2ccccc12`, the Potency is reported as “inactive”. With `CN(C)c1cc[n+](Cc2ccccc2)cc1` the Potency was 0.928 µM (active). With `Cc1ccc(NC(=O)CSc2nc(=O)n(CCN(C)C)c3c2CCCC3)c(C)c1` the Potency was “inactive”. In the case of `CSc1nccc(NC(=O)c2ccc(C(C)(C)C)cc2)n1`, the Potency is reported as “inactive”. In the case of `O=C(O)C1=NN(c2c(F)c(F)cc(F)c2F)C(=O)CC1`, the Potency is reported as “inactive”. With `COc1ccc(NC(=O)NNC(=O)COc2cc(C)c(Cl)c(C)c2)c(OC)c1` the Potency was “inactive”. For `O=C(CCNC(=O)c1ccc(Br)cc1)Nc1cccc(S(=O)(=O)N2CCCCC2)c1`, the Potency was “inactive”. With `Cc1cc2c(=O)n(CC(=O)NCC(=O)Nc3ccc(C(C)C)cc3)cnc2s1` the Potency was “inactive”. For `CCN(CC)S(=O)(=O)c1ccc2[nH]c(=O)cc(C(=O)N(C)C3CCS(=O)(=O)C3)c2c1` (centres undefined), the Potency was “inactive”. For `O=C(CCSc1ccccc1)N1CCN(c2ccccc2F)CC1`, the Potency was “inactive”. In the case of `Cc1ccc(NC(=O)CSc2cccc3cccnc23)c(C)c1`, the Potency is reported as “inactive”. With `CC1(C)CC(=O)C(C2=NC(C)(C)Cc3ccccc32)=C(O)C1` the Potency was “inactive”. In the case of `CCN(CC)C(CNC(=O)CSc1nnnn1-c1cccc(F)c1)c1ccco1` (centres undefined), the Potency is reported as “inactive”. In the case of `NC(=O)c1ccc(Nc2ccc3nonc3c2[N+](=O)[O-])cc1`, the Potency is reported as “inactive”. For `C/C(=N\NC(=O)Cc1ccccc1[N+](=O)[O-])c1cccnc1`, the Potency was “inactive”. With `COc1ccc(NC(=S)NCCN2CCC(C)CC2)cc1` the activity change, negative = inhibition was 17.2% [at 5.75 µM] (inactive). For `O=C(/C=C/Nc1ccccc1OC(F)(F)F)C(F)(F)F`, the Potency was “inactive”. With `COc1ccc(CN2CCCC(N3CCc4ccccc4C3)C2)c(O)c1` (centres undefined) the Potency was 1.65 µM (active). For `CC(=O)N(CC(O)CO)c1c(I)c(C(=O)NCC(O)CO)c(I)c(C(=O)NCC(O)CO)c1I` (centres undefined), the Potency was “inactive and 15.1 µM (active)”. In the case of `COc1ccccc1C(=O)NC(=S)NC12CC3CC(CC(C3)C1)C2`, the Potency is reported as “inactive”. For `CCOc1ccc(NC(=S)N2CCC(N(C)CC3CCCO3)CC2)cc1` (centres undefined), the Potency was “inactive”. For `O=C(CN1C(=O)CCC1=O)Nc1ccc(S(=O)(=O)N2CCOCC2)cc1`, the Potency was “inactive”. For `COc1cccc(C(=O)Nc2nnc(S(=O)(=O)N3CCOCC3)s2)c1`, the Potency was “inactive”. For `O=C(NCc1ccccc1)c1onc(CSc2nc3ccccc3[nH]2)c1C(=O)NCc1ccccc1`, the Potency was 1.17 µM (active). With `CCCc1c(C(=O)O)cnn1-c1ccc(Cl)cc1` the Potency was “inactive”. With `Cc1ccccc1NC(=O)C(C)OC(=O)CCC(=O)N(CC(C)C)c1c(N)n(CC(C)C)c(=O)[nH]c1=O` (centres undefined) the Potency was “inactive”. In the case of `OC(CN=c1sc2ccccc2n1CC(O)COc1ccccc1)COc1ccccc1` (centres undefined), the Potency is reported as 13.1 µM (active). For `CC(=O)c1ccc(NC(=O)CCNS(=O)(=O)c2cc(Br)cnc2N)cc1`, the Potency was “inactive”. With `CCC(C)(C)NC(=O)C(c1ccccn1)N(C(=O)c1csnn1)c1ccccc1` (centres undefined) the Potency was “inactive”. In the case of `Cc1ccc(S(=O)(=O)N2CCN(C(=O)COC(=O)c3c(C)noc3C)CC2)c(C)c1`, the Potency is reported as “inactive”. For `CSCc1cc(N(C)C)nc(SCc2ccc(Cl)cc2Cl)n1`, the Potency was 13.1 µM (active). In the case of `Cc1cc(NC(=O)CSCc2ccccc2C)no1`, the Potency is reported as “inactive”. With `CN(CCNC(=O)c1cc2c(-c3ccccc3F)nn(C)c2s1)C1CCCCC1` the Potency was 1.65 µM (active). For `O=C(NNC(=O)c1cc(S(=O)(=O)N2CCCCC2)ccc1Cl)c1ccccc1O`, the Potency was “inactive”. For `C/C(=N\NC(=O)c1ccccc1F)c1ccccn1`, the Potency was “inactive”. In the case of `O=C(c1ccco1)N1CCN(C(=S)Nc2cc(F)cc(F)c2)CC1`, the Potency is reported as “inactive”. For `O=C(O)Cc1ccc(NC(=O)Nc2cccc3ccccc23)cc1`, the Potency was “inactive”. With `COc1ccccc1CN1CCN(C(c2ccccc2)c2ccccc2)CC1` the Potency was 13.1 µM (active). In the case of `CC1CCCCN1CCCNC(=O)Cn1ncc2c([nH]c3ccccc32)c1=O` (centres undefined), the Potency is reported as “inactive”. In the case of `CC(=O)Nc1c2c(nn1-c1ccc(C)cc1C)CS(=O)C2` (centres undefined), the Potency is reported as “inactive”. For `COC(c1ccccc1)(c1ccccc1)C(Oc1nc(C)cc(C)n1)C(=O)O` (centres undefined), the Potency was “inactive and 11.7 µM (active)”. With `COc1ccccc1C(c1nnnn1C(C)(C)C)N1CCN(Cc2ccccc2)CC1` (centres undefined) the Potency was 13.1 µM (active). For `COc1ccccc1/C=C/CN1CCC(CO)(Cc2ccccc2)CC1`, the Potency was 11.7 µM (active). With `COc1ccccc1NC(=O)c1cc(Cl)nnc1Cl` the Potency was “inactive”. For `COc1cc(/C=N/NC(=O)CNC(=O)c2ccncc2)ccc1OC(C)=O`, the Potency was “inactive”. In the case of `O=C(NCc1ccco1)c1cc(-c2cccnc2)nc2ccc(Cl)cc12`, the Potency is reported as 10.4 µM (active). In the case of `Cc1cc(SCc2c(F)cccc2Cl)nc(=O)[nH]1`, the Potency is reported as “inactive”. For `CN(C)CCCNC(=S)N1CCC(c2nc3ccccc3[nH]2)CC1`, the Potency was “inactive”. In the case of `CN1/C(=c2/s/c(=C3/C(=O)N(c4ccccc4)NC3=Nc3ccccc3)n(C)c2=O)C(C)(C)c2ccccc21`, the Potency is reported as 13.1 µM (active). For `CC1CCN(C(=O)c2ccc3c(=O)n4c(nc3c2)CCCCC4)CC1`, the Potency was “inactive”.

From PubChem BioAssay AID504832 (National Center for Advancing Translational Sciences (NCATS), 2011)
Potency is read from the fitted curve at half-maximal effect.
